Experiment [1] can be described thus: qHTS Assay for Identifying Gametocytocidal Compounds (AID 743244; active = well fitted curve in the direction sought with a large enough effect; an effect the other way counts as inactive or inconclusive; note: potency is the fitted concentration of half-maximal effect;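 for max response: % is set by controls: 0 for no effect and ±100 for the full control effect; actives lower the fluorescent signal which means gametocytes are killed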). Particulars: P. falciparum 3D7 stage III-V gametocytes, alamarBlue, 72 h; max response: stronger effect = lower value. Put shortly:
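Fluorescence at Ex 525/Em 598 nm, recorded 24 h after alamarBlue addition, reports residual metabolic activity of 3D7 gametocytes (stages III–V) following 72 h compound exposure at 37 °C, 5% CO2.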
In general terms: Quantitative high-throughput screening tests each substance at several concentrations.

The nature of experiment [2]: qHTS profiling of the MIPE4 collection as inhibitors of Plasmodium falciparum (3D7) proliferation (AID 743344).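 Note: scaled between DMSO vehicle wells and 0.29 µM artemisinin as full inhibition.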 The settings on record: P. falciparum 3D7 in erythrocytes, SYBR Green DNA fluorescence, 72 h; at 28.5 µM (top of the series) unless noted. The gist of the method:
(§1)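 Parasite DNA was quantified by SYBR Green I fluorescence (ex 485, em 535 nm) after overnight lysis in saponin/Triton buffer at room temperature. Cultures at 0.3% parasitemia and 2.5% hematocrit were first exposed to compound for 72 h at 37 C; signals were normalised to artemisinin (0.29 uM) and vehicle wells.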

A short description of experiment [3]: qHTS profiling of the MIPE4 collection as inhibitors of Plasmodium falciparum (DD2) proliferation (AID 743345). The settings on record: P. falciparum Dd2 in erythrocytes, SYBR Green DNA, 72 h; at 28.5 µM (top of the series) unless noted. The gist of the method:
as §1

Experiment [4] can be described thus: qHTS profiling of the MIPE4 collection as inhibitors of Plasmodium falciparum (DD2) proliferation (Rep 2) (AID 743346). The settings on record: P. falciparum Dd2 in erythrocytes, SYBR Green DNA, 72 h; at 28.5 µM (top of the series) unless noted. Put shortly:
as §1

The nature of experiment [5]: qHTS profiling of the MIPE4 collection as inhibitors of Plasmodium falciparum (HB3) proliferation (AID 743347).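 Note: plate controls were DMSO vehicle wells for no effect and artemisinin wells for full effect.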 Particulars: P. falciparum HB3 in erythrocytes, SYBR Green DNA, 72 h; at 28.5 µM (top of the series) unless noted. Put shortly: as §1
Experiment [6] can be described thus: qHTS profiling for inhibitors of Plasmodium falciparum (3D7) proliferation (AID 743322).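 Note: infected erythrocytes exposed to compound for 72 h before lysis; 100% = DMSO vehicle wells and 0% = 0.29 µM artemisinin.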 The settings on record: P. falciparum 3D7 proliferation; at 28.7 µM (top of the series). The gist of the method:
as §1

A short description of experiment [7]: qHTS profiling for inhibitors of Plasmodium falciparum (HB3) proliferation (AID 743324; active = well fitted curve in the direction sought with a large enough effect; an effect the other way counts as inactive or inconclusive;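 note: 100% = DMSO vehicle wells and 0% = artemisinin-treated control wells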). The settings on record: Plasmodium falciparum HB3 blood-stage proliferation; at 28.7 µM (top of the series). Put shortly: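 SYBR Green fluorescence (485 ex/535 em) of lysed cultures, incubated overnight at room temperature in the dark, quantifies parasite DNA. Infected erythrocytes at 0.3% parasitemia and 2.5% hematocrit were exposed 72 h; values normalized to DMSO and 0.29 uM artemisinin controls.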

Data on twelve molecules can be found in PubChem BioAssay (NCATS).

Molecules are shown by their SMILES. “And” between values parts separate entries of the source, which are not always exact repeats. Identical values can stand only once. Records with an inconclusive call do not appear. The source made the active and inactive calls. Unless noted, the rule behind the calls is not given here.

Regarding `CN(C)CCc1ccc(O)cc1`, the max response in experiment [1] was -0.843% (inactive). Besides, the parasite growth, % of DMSO control in experiment [2] turned out to be 103%. Besides, the parasite growth remaining, % of DMSO control (lower = more inhibition) in experiment [3] was 95.5%. Further, in experiment [4], the parasite growth, % of control (lower = inhibition) came to 111%. Also, the growth, % of control in experiment [5] is 104%.
`COc1ccc2c(c1OC)CN1CCc3cc4c(cc3C1C2)OCO4` (stereo not drawn): the max response in experiment [1] is 4.63% (inactive). In addition, the parasite growth, % of DMSO control in experiment [2] was 12.7%. Further, the parasite growth remaining, % of DMSO control (lower = more inhibition) in experiment [3] is 24.6%. The parasite growth, % of control (lower = inhibition) in experiment [4] turned out to be 10.1%. For the same molecule, the growth, % of control in experiment [5] stood at 7.61%.
`Oc1cn2c(n1)Nc1ccc(Cl)c(Cl)c1C2`: the remaining parasite growth % (stronger effect = lower value) in experiment [6] is 107%. Further, the remaining proliferation (% of control), lower = more inhibition in experiment [7] was found to be 97.7%.
As to `O=NN(CCCl)C(=O)NC1CCCCC1`, the parasite growth, % of DMSO control in experiment [2] was 91.7%. The parasite growth remaining, % of DMSO control (lower = more inhibition) in experiment [3] was 101%. The parasite growth, % of control (lower = inhibition) in experiment [4] was found to be 72.9%. Further, the growth, % of control in experiment [5] is 74.9%.
In experiment [2], `O=C(OC1C[C@H]2CC[C@@H](C1)[N+]21CCCC1)C(O)(c1ccccc1)c1ccccc1` (stereo partly drawn) displayed a parasite growth, % of DMSO control of 32.2%. For the same molecule, the parasite growth remaining, % of DMSO control (lower = more inhibition) in experiment [3] amounted to 48.3%. In addition, the parasite growth, % of control (lower = inhibition) in experiment [4] was 30.4%.
For the molecule `CC(C)C(=O)Nc1ccc([N+](=O)[O-])c(C(F)(F)F)c1`, the parasite growth, % of DMSO control in experiment [2] came to 93%. In addition, the parasite growth remaining, % of DMSO control (lower = more inhibition) in experiment [3] was 91%. In addition, the parasite growth, % of control (lower = inhibition) in experiment [4] was 69.2%. Moreover, the growth, % of control in experiment [5] came out at 88.5%.
Regarding `COc1cc2c(c(OC)c1OC)-c1ccc(OC)c(=O)cc1[C@@H](NC(C)=O)CC2`, in experiment [2], the parasite growth, % of DMSO control was 34.7%. The parasite growth remaining, % of DMSO control (lower = more inhibition) in experiment [3] turned out to be 78.8%. The parasite growth, % of control (lower = inhibition) in experiment [4] was 42.5%. In addition, the growth, % of control in experiment [5] turned out to be 35.4%.
For `CN(C)[C@@H]1C(=O)C(C(N)=O)=C(O)[C@@]2(O)C(=O)C3=C(O)c4c(O)cccc4[C@@](C)(O)[C@H]3C[C@@H]12`, the max response in experiment [1] is 8.32% (inactive). This molecule yielded a parasite growth, % of DMSO control in experiment [2] of 28.7%. Besides, the parasite growth remaining, % of DMSO control (lower = more inhibition) in experiment [3] was 39.9%. In addition, in experiment [4], the parasite growth, % of control (lower = inhibition) is 30.2%. The molecule further displayed a growth, % of control in experiment [5] of 32.8%.
With `COc1cc([C@@H]2c3cc4c(cc3[C@H](O)[C@H]3COC(=O)[C@H]23)OCO4)cc(OC)c1OC`, the max response in experiment [1] is 11.4% (inactive). Further, in experiment [6], the remaining parasite growth % (stronger effect = lower value) was 68.4% and 104%. Further, the remaining proliferation (% of control), lower = more inhibition in experiment [7] is 5.53% and 99%. In experiment [2], this molecule came in with a parasite growth, % of DMSO control of 11%. In addition, the parasite growth remaining, % of DMSO control (lower = more inhibition) in experiment [3] was 89.6%. Besides, the growth, % of control in experiment [5] came out at 6.71%.
Consider `CC1Cc2ccccc2N1NC(=O)c1ccc(Cl)c(S(N)(=O)=O)c1` (stereo not drawn), for which the parasite growth, % of DMSO control in experiment [2] was 83.7%. Moreover, in experiment [3], the parasite growth remaining, % of DMSO control (lower = more inhibition) stood at 34.3%. The parasite growth, % of control (lower = inhibition) in experiment [4] worked out at 84.2%.
For the molecule `O=[N+]([O-])c1cc([As](=O)(O)O)ccc1O`, the Potency in experiment [1] is 3.98 µM (active).
For `N[C@@H]1C[C@H]1c1ccccc1`, in experiment [1], the max response is 21.9% (inactive).
